In PubChem BioAssay:
Calls of active or inactive are those of the source.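 Rule for the calls: active = mean duplicate potentiation above the buffer control mean plus 5 SD of buffer wells; inactive = the rest.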

biological target: Potassium voltage-gated channel subfamily KQT member 2 (Rattus norvegicus) (UniProt O88943); experiment: KCNQ2 thallium flux enhancement – KCNQ2-CHO-K1 cells, selectivity assay for KCNQ1 potentiator project (AID 493009); details: FluxOR thallium flux fluorescence, at 10 µM; hits give high values, scaled: buffer 0, activator control 100;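 note: assay conditions were tuned for KCNQ1 rather than KCNQ2 modulators; signal is max minus min fluorescence divided by baseline after thallium stimulus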
Sequence (O88943 whole entry, looked up): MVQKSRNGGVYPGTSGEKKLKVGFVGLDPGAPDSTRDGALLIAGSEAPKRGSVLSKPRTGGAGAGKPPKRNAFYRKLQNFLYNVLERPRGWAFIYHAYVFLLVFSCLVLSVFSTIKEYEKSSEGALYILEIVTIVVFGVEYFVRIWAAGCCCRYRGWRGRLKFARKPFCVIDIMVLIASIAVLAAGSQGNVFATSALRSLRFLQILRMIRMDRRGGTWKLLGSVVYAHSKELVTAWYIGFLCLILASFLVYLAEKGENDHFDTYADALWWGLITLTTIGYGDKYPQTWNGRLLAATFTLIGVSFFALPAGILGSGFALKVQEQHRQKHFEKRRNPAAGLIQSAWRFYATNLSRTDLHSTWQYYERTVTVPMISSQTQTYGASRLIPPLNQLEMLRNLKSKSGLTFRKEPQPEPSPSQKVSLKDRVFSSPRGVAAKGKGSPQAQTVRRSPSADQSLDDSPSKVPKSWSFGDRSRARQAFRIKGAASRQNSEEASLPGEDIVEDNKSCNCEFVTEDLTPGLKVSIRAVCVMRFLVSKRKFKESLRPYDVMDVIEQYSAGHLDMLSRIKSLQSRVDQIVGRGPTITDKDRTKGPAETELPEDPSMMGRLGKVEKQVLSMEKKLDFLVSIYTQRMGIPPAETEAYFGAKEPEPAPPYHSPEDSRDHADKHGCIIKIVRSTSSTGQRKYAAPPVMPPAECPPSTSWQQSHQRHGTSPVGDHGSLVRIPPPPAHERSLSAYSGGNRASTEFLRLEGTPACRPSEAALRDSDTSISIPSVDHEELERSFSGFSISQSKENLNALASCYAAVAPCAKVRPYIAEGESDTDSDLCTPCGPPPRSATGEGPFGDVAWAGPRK

potentiation, active:
S=c1[nH]cnc2scc(-c3ccc(Br)cc3)c12 147%, Cc1nc(=S)c2c([nH]1)-c1ccccc1CC21CCCCC1 180%, CCOC(=O)CSC(=S)NC(=O)c1ccc(OC)cc1 147%, O=C(CC1(O)C(=O)N(Cc2ccccc2)c2ccccc21)c1ccncc1 (stereo not given) 146%

outcome, inactive:
CCc1ccc(-c2ccc3nnc(SC)n3n2)cc1, S=c1nc[nH]c2c1sc1nc(N3CCOCC3)c3c(c12)CCCC3, CC(C)(C)c1ccc(-n2nc(C#N)c(Cl)cc2=O)cc1, Cc1ccc(C)c(/C=N/n2cc(-c3ccccc3)[nH]c2=S)c1, Cc1cc(NC(=O)CSCC(=O)OC(C)C(=O)N(C)Cc2ccccc2)no1 (stereo not given), CCOc1ccc(OCCCN(C)C)cc1, O=C(NC(=S)Nc1cccc([N+](=O)[O-])c1)c1ccco1, NC(=O)c1ccsc1NC(=O)COC(=O)Cc1ccsc1, CCOC(=O)N/C(N)=N/c1nc2ccccc2s1, COC(=O)N/N=C/c1cc(C)n(-c2ccc(F)cc2)c1C, CSCC(C)N1CCC(n2nccc2NC(=O)CCOc2ccccc2)CC1 (stereo not given), S=c1[nH]nc(C2CCCCC2)n1/N=C/c1cccc(Cl)c1Cl, CCC(C)NCC(=O)Nc1sc2c(c1C(N)=O)CCC2 (stereo not given), COc1cccc(NC(=S)N/N=C2/CCCCc3ccccc32)c1, COc1ccc(C(=O)NC(=S)N(C)C2CCCCC2)cc1Br, Cc1cccc(C(=O)O/N=C(\N)c2cccc([N+](=O)[O-])c2)c1
